Results taken from the supplement of paper PMC6089552.
In all, about 3,200 compounds went through this assay and about 300 (9.4%) showed activity. This is one part of a sample in which actives are shown more often than they occur.

Test system: A673/TR/shEF
Assay: cell viability (LOESS-normalised, relative to median of negative controls) (log2 ratio); higher = more viable cells (less compound effect), active = hit call of the paper (over 3 MAD below the median)
Details: treatment time: 72 h
In short: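 A673/TR/shEF Ewing sarcoma cells were plated at 1,500 per well in 384-well plates and cultured with or without doxycycline, added 24 h before compounds, to induce EWS-FLI1 shRNA knockdown. Library compounds at two or more concentrations, alongside DMSO controls, were applied for three days. Cell viability was measured by CellTiter-Glo luminescence on an Envision reader. Readings were LOESS-corrected per plate, divided by the median of negative controls and log2-transformed, and hits were wells lying at least three median absolute deviations from the median of all screened wells.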

[1] = 0.25 µM, library screen: screen2, EWS-FLI1 expression: high (no doxycycline)
[2] = 0.25 µM, library screen: screen2, EWS-FLI1 expression: low (doxycycline-induced shRNA knockdown)
[3] = 2.5 µM, library screen: screen2, EWS-FLI1 expression: high (no doxycycline)
[4] = 2.5 µM, library screen: screen2, EWS-FLI1 expression: low (doxycycline-induced shRNA knockdown)
[5] = 0.25 µM, library screen: screen1, EWS-FLI1 expression: high (no doxycycline)
[6] = 0.25 µM, library screen: screen1, EWS-FLI1 expression: low (doxycycline-induced shRNA knockdown)
[7] = 2.5 µM, library screen: screen1, EWS-FLI1 expression: high (no doxycycline)
[8] = 2.5 µM, library screen: screen1, EWS-FLI1 expression: low (doxycycline-induced shRNA knockdown)
[9] = 0.103 µM, library screen: screen3, EWS-FLI1 expression: high (no doxycycline)
[10] = 0.103 µM, library screen: screen3, EWS-FLI1 expression: low (doxycycline-induced shRNA knockdown)
[11] = 0.308 µM, library screen: screen3, EWS-FLI1 expression: high (no doxycycline)
[12] = 0.308 µM, library screen: screen3, EWS-FLI1 expression: low (doxycycline-induced shRNA knockdown)
[13] = 0.926 µM, library screen: screen3, EWS-FLI1 expression: high (no doxycycline)
[14] = 0.926 µM, library screen: screen3, EWS-FLI1 expression: low (doxycycline-induced shRNA knockdown)
[15] = 2.8 µM, library screen: screen3, EWS-FLI1 expression: high (no doxycycline)
[16] = 2.8 µM, library screen: screen3, EWS-FLI1 expression: low (doxycycline-induced shRNA knockdown)
[17] = 8.3 µM, library screen: screen3, EWS-FLI1 expression: high (no doxycycline)
[18] = 8.3 µM, library screen: screen3, EWS-FLI1 expression: low (doxycycline-induced shRNA knockdown)
[19] = 25 µM, library screen: screen3, EWS-FLI1 expression: high (no doxycycline)
[20] = 25 µM, library screen: screen3, EWS-FLI1 expression: low (doxycycline-induced shRNA knockdown)

Measured: cell viability (log2)

CC(=O)O[C@H]1CC2(C)[C@@H](C[C@@H](O)[C@H]3[C@@]4(C)CC[C@@H](O)[C@@H](C)[C@@H]4CC[C@@]32C)/C1=C(/CCC=C(C)C)C(=O)O (stereo not given in full)
inactive: [1] 0.0714 | [2] 0.0604 | [3] 0.159 | [4] 0.0152

CC1CCC2(CO)CCC3(C)C(=CCC4C5(C)CCC(O)C(C)(C)C5CCC43C)C2C1C (stereo not given)
inactive: [5] 0.00774 | [6] -0.0265 | [7] 0.0749 | [8] 0.092

Cn1cnc2c(F)c(Nc3ccc(Br)cc3Cl)c(C(=O)NOCCO)cc21
inactive: [9] -0.0515 | [10] 0.111 | [11] -0.109 | [12] 0.0965 | [14] 0.113 | [16] 0.014 | [18] 0.0549 | [20] -0.089
active: [13] -0.189 | [15] -0.222 | [17] -0.293 | [19] -0.303

Cc1ccccc1CN1CCN(Cc2ccco2)CC1
inactive: [5] 0.12 | [6] 0.0129 | [7] 0.0799 | [8] -0.0931

Cc1ccc(CN2CCN(Cc3c[nH]c4ccccc34)CC2)cc1
inactive: [5] 0.0521 | [6] 0.0225 | [7] 0.104 | [8] 0.0231

CC(=O)c1cc2c(cc1O)OC(C)(C)C=C2
inactive: [5] 0.16 | [6] -0.0151 | [7] 0.126 | [8] 0.0912

CC(C(=O)O)N1C(=O)C(=Cc2cccnc2)SC1=S (stereo not given)
inactive: [5] -0.0281 | [6] 0.0107 | [7] 0.0923 | [8] -0.0695

CC(C(=O)O)N1C(=O)C(=Cc2ccccn2)SC1=S (stereo not given)
inactive: [7] 0.144 | [8] 0.106
active: [5] -2.05 | [6] -1.9

CC(C)N1C(=O)C(=Cc2ccccc2F)SC1=S
inactive: [5] 0.0965 | [6] 0.0324 | [7] 0.0812 | [8] -0.039

C=CC1=C(C)/C(=C/c2[nH]c(Cc3[nH]c(/C=C4\NC(=O)C(C)=C4C=C)c(C)c3CCC(=O)O)c(CCC(=O)O)c2C)NC1=O
inactive: [5] 0.0132 | [6] 0.0277 | [7] 0.0983 | [8] 0.128

S=c1[nH]nc(COc2ccc(Cl)cc2Cl)n1-c1ccccc1
inactive: [5] 0.00963 | [6] 0.148 | [7] 0.0937 | [8] 0.0872

C[C@@H]1CC[C@@]2(OC1)O[C@H]1C[C@H]3[C@@H]4CC[C@H]5C[C@@H](O)CC[C@]5(C)[C@H]4CC(=O)[C@]3(C)[C@H]1[C@@H]2C
inactive: [5] 0.102 | [6] -0.00894 | [7] 0.127 | [8] 0.0766

Nc1nc(OCc2ccccc2)c2[nH]cnc2n1
inactive: [1] 0.21 | [2] 0.111 | [3] 0.106 | [4] 0.0266

Nc1ncc2[nH]cnc2n1
inactive: 0.025 µM, library screen: screen1, EWS-FLI1 expression: high (no doxycycline) 0.156 | 0.025 µM, library screen: screen1, EWS-FLI1 expression: low (doxycycline-induced shRNA knockdown) 0.0178 | [5] 0.22 | [6] 0.0137 | [8] 0.025 | 25 µM, library screen: screen1, EWS-FLI1 expression: high (no doxycycline) -0.0198 | 25 µM, library screen: screen1, EWS-FLI1 expression: low (doxycycline-induced shRNA knockdown) 0.0477
active: [7] -0.0954

Nc1ncnc2nc[nH]c12
inactive: [9] -0.0276 | [10] 0.0358 | [5] -0.00904 | [6] 0.112 | [11] 0.0266 | [12] 0.0376 | [13] 0.0356 | [14] 0.0359 | [7] 0.0839 | [8] 0.087 | [15] -0.0229 | [16] 0.045 | [17] -0.016 | [18] 0.0209 | [19] 0.0262 | [20] 0.0745

CN1CCC[C@@H]1c1cccnc1
inactive: [1] 0.0881 | [2] 0.0848 | [3] 0.112 | [4] 0.123

C[C@H](C[C@@H](O)[C@@H]1OC1(C)C)[C@@H]1CC[C@]2(C)C3=CC[C@H]4C(C)(C)C(=O)CC[C@]4(C)[C@H]3CC[C@@]12C
inactive: [5] 0.0762 | [6] 0.064 | [7] 0.0491 | [8] 0.136

Nc1ncnc2c1ncn2[C@@H]1O[C@H](CO)[C@@H](O)[C@H]1O
inactive: [9] 0.0648 | [10] 0.118 | [5] 0.105 | [6] 0.0646 | [2] 0.0787 | [11] 0.108 | [12] 0.149 | [13] 0.0961 | [14] 0.106 | [7] 0.129 | [8] 0.198 | [3] 0.141 | [4] 0.177 | [15] 0.133 | [16] 0.0552 | [17] 0.0565 | [18] 0.0635 | [19] 0.137 | [20] 0.158
active: [1] -0.195

Nc1ncnc2c1ncn2C1OC(C(=O)NC2CC2)C(O)C1O (stereo not given)
inactive: [1] 0.208 | [2] 0.0695 | [3] 0.136 | [4] 0.0888

CNc1ncnc2c1ncn2[C@@H]1O[C@H](CO)[C@@H](O)[C@H]1O
inactive: [1] 0.104 | [2] 0.0674 | [3] 0.0505 | [4] 0.098
